# Results taken from ChEMBL document CHEMBL1961873, “Compounds: GSK PKIS; Assays: Nanosyn kinase panel” (2012).
# Target: Dual specificity mitogen-activated protein kinase kinase 1 (Homo sapiens) (UniProt Q02750);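 further: values reported are mean inhibition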
# Conditions: at 1 µM
# Sequence of Dual specificity mitogen-activated protein kinase kinase 1 (Homo sapiens) (Q02750 whole entry): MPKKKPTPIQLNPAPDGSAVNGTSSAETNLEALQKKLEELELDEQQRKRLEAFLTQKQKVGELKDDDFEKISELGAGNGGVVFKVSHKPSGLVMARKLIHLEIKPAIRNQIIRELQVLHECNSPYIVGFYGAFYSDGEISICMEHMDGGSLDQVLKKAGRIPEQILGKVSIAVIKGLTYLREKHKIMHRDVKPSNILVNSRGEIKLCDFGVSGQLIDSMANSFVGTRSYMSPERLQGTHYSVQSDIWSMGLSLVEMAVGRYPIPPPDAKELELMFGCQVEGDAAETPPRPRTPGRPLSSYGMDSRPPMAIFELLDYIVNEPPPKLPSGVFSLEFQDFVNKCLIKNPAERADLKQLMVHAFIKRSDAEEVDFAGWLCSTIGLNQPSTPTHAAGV
row,Structure (SMILES),inhibition [%]
1,Nc1nccc(-c2c(-c3ccc(F)cc3)nn3cc(C(F)(F)F)ccc23)n1,0.93
2,CN1CCN(C(=O)c2ccc(NC(=O)Nc3ccc(N(C)c4ccnc(Nc5ccc(CS(C)(=O)=O)cc5)n4)cc3)cc2)CC1,10.8
3,CCn1c(-c2nonc2N)nc2c(C#CC(C)(C)O)nc(OCCNC)cc21,3.92
4,COc1ccc(-c2nn3ncccc3c2-c2ccnc(Nc3cccc(C(F)(F)F)c3)n2)cc1,2.55
5,Cc1ccc(C(=O)NC2CC2)cc1-c1ccc2[nH]ncc2c1,-3.98
6,Cc1ccc2c(c1)/C(=N/Nc1ccc(S(N)(=O)=O)cc1)C(=O)N2,1.05
7,FC(F)(F)c1ccc(-c2nn3ncccc3c2-c2ccnc(Nc3ccc4c(c3)OCCO4)n2)cc1,-1.13
8,NS(=O)(=O)c1ccc(Nc2cc(-c3cccc(O)c3)n[nH]2)cc1,5.67
9,Cc1cc(O)cc(C)c1/C=C/c1cncc(C(=O)N(C)C)c1,2.6
10,COc1cc(Nc2nccc(-c3cnn4ncccc34)n2)cc(OC)c1,26.4
11,COc1cccc(-n2ncc3c(N/N=C/c4ccc(C)cc4)ncnc32)c1,3.78
12,[O-][S+]1CCN(Cc2ccc(-c3ccc4ncnc(Nc5ccc(OCc6ccccc6)c(Cl)c5)c4c3)o2)CC1,3.29
13,COc1ccc2ncnc(Nc3ccc(OCc4ccccc4)cc3)c2c1,2.41
14,CN(C)C(=O)O[C@H]1CN[C@H](C#Cc2cc3ncnc(Nc4ccc(OCc5cccc(F)c5)c(Cl)c4)c3s2)C1,2.35
15,NS(=O)(=O)c1ccc(NC=C2C(=O)Nc3ccc4ncsc4c32)cc1,68.3
16,CS(=O)(=O)CCNCc1nc(-c2ccc3ncnc(Nc4ccc(OCc5cccc(C(F)(F)F)c5)cc4)c3c2)cs1,0.13
17,CCS(=O)(=O)c1ccc(OC)c(Nc2nccc(N(C)c3ccc4c(C)n[nH]c4c3)n2)c1,5.1

row,Structure (SMILES),inhibition [%]
1,Nc1nccc(-c2c(-c3ccc(F)cc3)ncn2CCCN2CCOCC2)n1,4.45
2,COC(=O)c1ccc2c(c1)C(=Cc1cc(Br)c(O)c(Br)c1)C(=O)N2,5.79
3,COc1cc2ncnc(Nc3ccc4c(cnn4Cc4ccccc4)c3)c2cc1OC,2.12
4,O=S(=O)(CCOCc1ccc(-c2ccc3ncnc(Nc4ccc(OCc5cccc(F)c5)c(Cl)c4)c3c2)o1)c1ccccc1,3.33
5,NC(=O)c1sc(-n2cnc3ccccc32)cc1OCc1ccccc1Br,4.35
6,NS(=O)(=O)c1cccc(-c2cc3ccncc3cc2OCc2ccccc2)c1,5.86
7,Cc1cc(Cl)cc2c1NC(=O)C2=NNc1ccc(S(N)(=O)=O)cc1,2.09
8,Oc1cccc(-c2nc(-c3ccccc3)[nH]c2-c2ccncc2)c1,4.94
9,COC(=O)Nc1nc2cc(Oc3ccc(NC(=O)Nc4cccc(Br)c4)cc3)ccc2[nH]1,4
10,Nc1nccc(C#Cc2cncnc2Nc2ccc(OCc3cccc(F)c3)c(Cl)c2)n1,4.4
11,O=C1Nc2ccc(-c3cccnc3)cc2C1=Cc1cc(Br)c(O)c(Br)c1,5.62
12,Nc1ccc(C#Cc2cncnc2Nc2ccc(OCc3cccc(F)c3)c(Cl)c2)cc1,3.23
13,NS(=O)(=O)c1cccc(Nc2cc(-c3ccc(F)cc3)n[nH]2)c1,3.82
14,CCS(=O)(=O)c1ccc(OC)c(Nc2ncc(-c3cccc(OC)c3)o2)c1,3.57
15,CCn1c(-c2nonc2N)nc2ccc(F)cc21,7.03
16,O=C1Nc2ccccc2/C1=C/Nc1ccc2[nH]c(=O)[nH]c2c1,6.88
17,CS(=O)(=O)Nc1cccc(-c2ccc3c(NC(=O)C4CC4)n[nH]c3c2)c1,0.96

# Target: Misshapen-like kinase 1 (Homo sapiens) (UniProt Q8N4C8);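 further: mean inhibition value reported, from GSK PKIS kinase profiling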
# Conditions: at 0.1 µM
# Sequence of Misshapen-like kinase 1 (Homo sapiens) (Q8N4C8 whole entry, looked up): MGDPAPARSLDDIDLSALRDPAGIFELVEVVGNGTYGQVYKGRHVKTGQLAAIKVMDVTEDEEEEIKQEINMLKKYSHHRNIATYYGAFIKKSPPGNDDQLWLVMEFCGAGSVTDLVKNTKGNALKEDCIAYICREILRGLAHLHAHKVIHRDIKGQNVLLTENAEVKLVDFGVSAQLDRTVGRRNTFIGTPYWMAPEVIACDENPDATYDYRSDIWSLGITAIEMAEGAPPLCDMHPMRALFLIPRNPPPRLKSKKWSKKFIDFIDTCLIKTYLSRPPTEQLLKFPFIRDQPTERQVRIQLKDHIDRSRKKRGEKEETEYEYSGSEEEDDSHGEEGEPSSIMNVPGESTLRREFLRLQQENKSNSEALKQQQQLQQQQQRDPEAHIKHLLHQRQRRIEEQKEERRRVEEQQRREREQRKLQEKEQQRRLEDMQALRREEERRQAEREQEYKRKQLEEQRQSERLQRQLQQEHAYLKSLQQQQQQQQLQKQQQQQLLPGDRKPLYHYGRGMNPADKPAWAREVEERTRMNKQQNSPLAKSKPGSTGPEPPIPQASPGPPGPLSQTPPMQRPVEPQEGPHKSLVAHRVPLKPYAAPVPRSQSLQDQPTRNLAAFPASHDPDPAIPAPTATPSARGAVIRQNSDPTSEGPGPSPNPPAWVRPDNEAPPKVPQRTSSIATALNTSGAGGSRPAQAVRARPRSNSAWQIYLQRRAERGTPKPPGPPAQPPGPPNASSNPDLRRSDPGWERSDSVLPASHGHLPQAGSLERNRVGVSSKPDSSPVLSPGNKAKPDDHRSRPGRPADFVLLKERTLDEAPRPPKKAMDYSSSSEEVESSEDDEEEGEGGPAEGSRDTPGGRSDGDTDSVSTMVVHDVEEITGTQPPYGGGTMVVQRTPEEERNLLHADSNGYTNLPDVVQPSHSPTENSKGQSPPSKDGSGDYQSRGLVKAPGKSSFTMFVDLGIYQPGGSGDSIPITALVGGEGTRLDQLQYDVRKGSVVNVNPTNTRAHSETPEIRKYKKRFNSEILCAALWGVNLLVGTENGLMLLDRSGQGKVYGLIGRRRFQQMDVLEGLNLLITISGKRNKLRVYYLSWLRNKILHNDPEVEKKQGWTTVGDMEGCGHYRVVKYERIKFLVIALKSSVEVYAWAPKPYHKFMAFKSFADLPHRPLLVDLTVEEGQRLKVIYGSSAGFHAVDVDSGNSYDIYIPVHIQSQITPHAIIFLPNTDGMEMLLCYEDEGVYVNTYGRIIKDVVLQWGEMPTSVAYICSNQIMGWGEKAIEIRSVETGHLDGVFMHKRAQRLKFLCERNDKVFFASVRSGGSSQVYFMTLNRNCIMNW
row,Structure (SMILES),inhibition [%]
1,Nc1nccc(-c2c(-c3ccc(F)cc3)nn3cc(C(F)(F)F)ccc23)n1,1.74
2,CN1CCN(C(=O)c2ccc(NC(=O)Nc3ccc(N(C)c4ccnc(Nc5ccc(CS(C)(=O)=O)cc5)n4)cc3)cc2)CC1,7.54
3,CCn1c(-c2nonc2N)nc2c(C#CC(C)(C)O)nc(OCCNC)cc21,5.45
4,COc1ccc(-c2nn3ncccc3c2-c2ccnc(Nc3cccc(C(F)(F)F)c3)n2)cc1,5.18
5,Cc1ccc(C(=O)NC2CC2)cc1-c1ccc2[nH]ncc2c1,-4.28
6,Cc1ccc2c(c1)/C(=N/Nc1ccc(S(N)(=O)=O)cc1)C(=O)N2,16.2
7,FC(F)(F)c1ccc(-c2nn3ncccc3c2-c2ccnc(Nc3ccc4c(c3)OCCO4)n2)cc1,2.9
8,NS(=O)(=O)c1ccc(Nc2cc(-c3cccc(O)c3)n[nH]2)cc1,8
9,Cc1cc(O)cc(C)c1/C=C/c1cncc(C(=O)N(C)C)c1,6.61
10,COc1cc(Nc2nccc(-c3cnn4ncccc34)n2)cc(OC)c1,20.6
11,COc1cccc(-n2ncc3c(N/N=C/c4ccc(C)cc4)ncnc32)c1,7.18
12,[O-][S+]1CCN(Cc2ccc(-c3ccc4ncnc(Nc5ccc(OCc6ccccc6)c(Cl)c5)c4c3)o2)CC1,-0.23
13,COc1ccc2ncnc(Nc3ccc(OCc4ccccc4)cc3)c2c1,3.65
14,CN(C)C(=O)O[C@H]1CN[C@H](C#Cc2cc3ncnc(Nc4ccc(OCc5cccc(F)c5)c(Cl)c4)c3s2)C1,3.51
15,NS(=O)(=O)c1ccc(NC=C2C(=O)Nc3ccc4ncsc4c32)cc1,62.9
16,CS(=O)(=O)CCNCc1nc(-c2ccc3ncnc(Nc4ccc(OCc5cccc(C(F)(F)F)c5)cc4)c3c2)cs1,2.9
17,CCS(=O)(=O)c1ccc(OC)c(Nc2nccc(N(C)c3ccc4c(C)n[nH]c4c3)n2)c1,3.64

row,Structure (SMILES),inhibition [%]
1,Nc1nccc(-c2c(-c3ccc(F)cc3)ncn2CCCN2CCOCC2)n1,5.84
2,COC(=O)c1ccc2c(c1)C(=Cc1cc(Br)c(O)c(Br)c1)C(=O)N2,26.4
3,COc1cc2ncnc(Nc3ccc4c(cnn4Cc4ccccc4)c3)c2cc1OC,7.38
4,O=S(=O)(CCOCc1ccc(-c2ccc3ncnc(Nc4ccc(OCc5cccc(F)c5)c(Cl)c4)c3c2)o1)c1ccccc1,3.54
5,NC(=O)c1sc(-n2cnc3ccccc32)cc1OCc1ccccc1Br,5.6
6,NS(=O)(=O)c1cccc(-c2cc3ccncc3cc2OCc2ccccc2)c1,7.3
7,Cc1cc(Cl)cc2c1NC(=O)C2=NNc1ccc(S(N)(=O)=O)cc1,10
8,Oc1cccc(-c2nc(-c3ccccc3)[nH]c2-c2ccncc2)c1,5.57
9,COC(=O)Nc1nc2cc(Oc3ccc(NC(=O)Nc4cccc(Br)c4)cc3)ccc2[nH]1,4.61
10,Nc1nccc(C#Cc2cncnc2Nc2ccc(OCc3cccc(F)c3)c(Cl)c2)n1,6.95
11,O=C1Nc2ccc(-c3cccnc3)cc2C1=Cc1cc(Br)c(O)c(Br)c1,45
12,Nc1ccc(C#Cc2cncnc2Nc2ccc(OCc3cccc(F)c3)c(Cl)c2)cc1,3.73
13,NS(=O)(=O)c1cccc(Nc2cc(-c3ccc(F)cc3)n[nH]2)c1,14.6
14,CCS(=O)(=O)c1ccc(OC)c(Nc2ncc(-c3cccc(OC)c3)o2)c1,5.68
15,CCn1c(-c2nonc2N)nc2ccc(F)cc21,6.88
16,O=C1Nc2ccccc2/C1=C/Nc1ccc2[nH]c(=O)[nH]c2c1,17.4
17,CS(=O)(=O)Nc1cccc(-c2ccc3c(NC(=O)C4CC4)n[nH]c3c2)c1,1.34
